Source: PubChem
Shown are actives, neighbours in structure and some others; about 2.2% of the full set was active somewhere.
aSyn yeast inh: rescues yeast growth from alpha-synuclein toxicity; actives 0.14% (n = 370,000); Yeast expressing alpha-synuclein, growth rescue, BacTiter-Glo, 24 h; Potency, µM (series often up to 46.1 µM), for the others: at the highest dose growth rescue (activation), usual class: activators; further: % of control where 0% means no effect; nearly all actives have a fitted effect of over 65% in size
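Readout is rescue of growth in alpha-synuclein-expressing yeast, so inhibitors of toxicity appear as activators. Growth after 24 hr at 30 deg C in galactose medium is quantified by luminescence.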
Abeta rescue: restores growth of yeast expressing A-beta42 peptide; actives 0.063% (n = 410,000); yeast expressing A-beta42, growth rescue, OD600, 48 h; response scale: 0% DMSO, 100% iron-clioquinol control; Potency, µM (highest dose often 46.1 µM), most hits filed as activators; further: nearly all actives have a fitted effect of over 55% in size
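Yeast growth medium received pinned compounds, then yeast cells expressing toxic A-beta were added; plates incubated at 30 C for 48 hr. Growth read as absorbance at 600 nm, normalized to DMSO and equimolar FeCl3 plus clioquinol controls.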
Mito fusion act: inhibitors of mitochondrial division or activators of mitochondrial fusion; Potency, µM (highest dose often 46.1 µM), inactives show at the top dose growth rescue (activation), actives largely listed as activators; actives 0.23% (n = 320,000); S. cerevisiae fusion-defective mutant growth rescue, CellTiterGlo 48 h; further: % of control where 0% means no effect; nearly all actives have a fitted effect of over 45% in size
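Growth-rescue viability read-out: after 48 h at the non-permissive 37C in glycerol/ethanol YPEG, yeast mitochondrial fusion mutants are measured by CellTiterGlo luminescence; compounds (23 nl pinned per well) restoring growth score as division inhibitors or fusion activators.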
FUS suppressor: suppressors of FUS proteinopathy in yeast; S. cerevisiae FUS-expressing, growth rescue, OD600, 24 h; actives 0.24% (n = 390,000); Potency, µM (doses to about 76.6 µM), actives largely listed as activators;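 further: plate controls were DMSO vehicle for no effect and reference control for full effect; nearly all actives have a fitted effect of over 55% in size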
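Yeast expressing FUS under galactose induction, OD 0.005 in 2% galactose medium; compounds in a dilution series, 24 h at 30C. Growth rescue by absorbance at 600 nm; CP55940 positive control, DMSO negative.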
TDP43 rescue: rescues yeast growth from TDP-43 toxicity; TDP-43 expressing yeast growth rescue, BacTiter-Glo, 24 h; Potency, µM (titrated, usually from 46.1 µM), without a hit: at the highest dose growth rescue (activation), hits mostly activators; actives 1.8% (n = 410,000); AID 652104; further: % of control where 0% means no effect; nearly all actives have a fitted effect of over 50% in size
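Growth rescue of TDP-43-toxic yeast measured as ATP luminescence (BacTiter-Glo). Cells grown to mid-log in raffinose, induced in galactose at OD600=0.02, exposed to compound 24 hr at 30 deg C.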
* = called active by the depositor; i = inactive; ? = inconclusive; · = not tested or not shown; [ ] = dose if it differs, or a comment. The call rests on the fitted dose curve; in most records, active means well fitted curve in the direction sought with a large enough effect; inconclusive means small, poorly fitted or top-dose-only effect, or another doubt; inactive means no such curve, though single readings can be large; an effect the other way counts as inactive or inconclusive. Potency means the concentration at half of the fitted maximal effect.

SMILES	aSyn yeast inh	Abeta rescue	Mito fusion act	FUS suppressor	TDP43 rescue
CN1CCCC1CCSc1ncccc1-c1nc2ccccc2[nH]1 (stereo not given)	·	·	·	i	·
O=c1c2ccccc2sn1-c1ccc(Cl)c(S(=O)(=O)N2CCOCC2)c1	-81.5%	·	·	·	·
CC(C)(C#N)Cc1cc(CC(C)(C)C#N)cc(C(C)(C)C)c1	-9.5%	i	-0.9%	i	-19.6%
Cc1cccc(C2=NN(c3ccc(Br)cc3)[C@@H](C(=O)N3CCOC3=O)[C@@H]2C)c1	?	i	·	i	11.4%
CC1CCc2nc(NC(=O)C3COc4ccccc4O3)sc2C1 (stereo not given)	-1.4%	?	?	i	35.5µM*
CC(=O)c1ccc(NC(=O)c2noc(C(C)C)c2[N+](=O)[O-])cc1	-13.5%	i	0.0%	i	17.8µM*
COc1cc(NC(=O)C(Cc2ccccc2)NS(=O)(=O)c2cccs2)cc(OC)c1 (stereo not given)	-1.9%	i	·	i	-5.9%
COc1ccc(NC(=O)C2Cc3c(-c4ccc5c(c4)OCO5)ccnc3O2)cc1 (stereo not given)	15.2%	i	·	i	25.1µM*
COc1ccc(-n2c(=S)[nH]c3ccccc32)cc1	4.5%	i	0.7%	?	?
CSc1ccccc1NC(=O)COC(=O)/C=C/c1ccco1	1.1%	i	·	i	5.01µM*
O=C(CSc1cccc[n+]1[O-])c1cc(Cl)ccc1Cl	12.3%	?	-8.7%	i	11.2µM*
Clc1cccc(Cl)c1/C=C/c1ccn[nH]1	-4.1%	i	27.8%	i	22.4µM*
CCOc1ccc(NCc2nnc(SCc3ccc(Cl)cc3)n2-c2ccccc2)cc1	?	i	19.8%	·	25.1µM*
CCc1cc2cc3c(cc2nc1SCC(=O)N1CCN(C(=O)c2ccco2)CC1)OCO3	3.6%	i	3.9%	i	8.6%
O=C1C=Cc2cccc3ccc(O)c1c23	35.5µM*	i	·	i	-47.9%
O=C(Nc1ccc([N+](=O)[O-])cc1Cl)c1ccccc1O	-70.1%	·	·	·	·
CC(=O)N1CC2(CC(c3ccccc3C(F)(F)F)=NO2)CN1c1ccc(Cl)cc1 (stereo not given)	12.6µM*	i	·	?	20.6%
Cc1ccc(NC(=O)CCN2C(=O)c3ccccc3Sc3ncccc32)c(Cl)c1	·	i	·	i	2.0%
CN=C1S/C(=C\c2cccc(Cl)c2Cl)C(=O)N1C	11.2%	i	·	i	12.6µM*
CC1C(=O)N(Cc2cn(Cc3ccco3)nn2)CCS(=O)(=O)N1Cc1ccc(-c2ccccc2C(F)(F)F)cc1 (stereo not given)	?	i	·	?	?
COc1ccc(OC)c(NC(=O)c2cc(-c3ccc(F)cc3OC(C)C)n[nH]2)c1	-7.5%	i	·	?	22.4µM*
O=C(CCCC(=O)OCC(Cl)=C(Cl)Cl)Nc1cccc(F)c1	5.6%	i	0.4%	i	14.1µM*
O=C(O/N=C1\CCCc2ccccc21)c1cccc(Cl)c1	0.7%	i	17.5%	i	5.01µM*
CCc1cccc(NC(=O)CSc2nc3ccccc3nc2N2CCCCC2)c1	6.8%	i	·	i	-3.9%
CCCN1CNc2c(c(=O)[nH]c(=S)n2CCc2ccccc2C)C1	-8.4%	·	·	·	·
SMILES	aSyn yeast inh	Abeta rescue	Mito fusion act	FUS suppressor	TDP43 rescue
COc1cc(-c2cc3nc(NCCN(C)C)ccn3n2)cc(OC)c1OC	-0.8%	i	·	i	-3.2%
Cc1ccc2sc(NNC(=O)C3COc4ccccc4O3)nc2c1C (stereo not given)	-4.4%	i	15.1%	i	7.08µM*
O=C(c1cnccn1)N1CCc2c([nH]c3ccccc23)C1c1cccc(Cl)c1 (stereo not given)	?	i	?	?	17.8µM*
COc1ccc(S[C@]2(C(=O)N(C)C)CC(=O)N(C(=O)CCc3ccccc3)[C@@H]2c2ccc(OC)cc2)cc1	·	·	·	i	·
SCc1nc2ccccc2[nH]1	7.2%	·	·	·	·
Cc1ccc(-c2nc(C)c(CCNC(=O)c3ccccc3Br)s2)cc1	-1.8%	i	·	i	?
COc1ccc(C2(C)NC(=O)N(Cc3cc(Cl)cc4c3OCOC4)C2=O)cc1OC (stereo not given)	-5.9%	i	-2.2%	35.5µM*	-7.2%
CCn1nc(C(=O)Nc2ccccc2C)c(Cl)c1Cl	-7.7%	i	-2.9%	i	29.0%
O=C(Nc1nc2ccsc2c(=O)s1)c1ccco1	-10.1%	i	0.2%	i	4.6%
Cc1cc(Br)c2nc(-c3ccccc3)c(Cc3cccc(Cl)c3)n2c1	-6.6%	i	·	?	11.2µM*
COc1ccc(/C(C)=N/NC(=S)NCCc2ccccc2)cc1	-8.4%	12.6µM*	3.0%	i	-18.3%[0.397 µM]
CCOc1ccccc1NC(=O)c1ccccc1-c1ccccc1	-0.1%	i	-1.7%	i	-26.4%[1.82 µM]
CCC(c1c[nH]c2ccccc12)c1cn(C)c2ccccc12 (stereo not given)	·	·	·	i	·
O=[N+]([O-])c1cccc(-c2c(-c3ccccc3)ncc3cc(F)ccc23)c1	-14.4%	i	?	i	28.2µM*
Cc1nc(Oc2ccccc2)c2ccsc2n1	6.3%	i	2.6%	i	12.6µM*
COc1cccc(OCc2nc3ccccc3n2Cc2ccccc2C)c1	·	?	·	i	22.4µM*
Cc1ccc2nc(-c3ccccc3Cl)cc(C(=O)Nc3cc(C)on3)c2c1	8.6%	i	20.9%	i	17.8µM*
CCCn1c2ccccc2c2cnn(CC(=O)N3CCCC(C)C3)c(=O)c21 (stereo not given)	·	i	·	i	0.0%
Cc1ccc(S(=O)(=O)N(C(=O)c2ccncc2)c2ccc3oc4c(c3c2)CCCC4)cc1[N+](=O)[O-]	5.4%	i	17.8µM*	i	?
O=C1CC(Sc2ccc(Cl)cc2)C(=O)N1c1ccc2c(c1)OCCO2 (stereo not given)	26.0%	i	-3.1%	i	11.2µM*
CC1CCN(C(=O)CSc2ccc(-c3ccccc3)nn2)CC1	11.2%	i	-1.3%	i	17.8µM*
O=C(Nc1c(F)cc(F)cc1Br)c1cc(-c2ccccc2)on1	4.9%	i	-1.1%	i	14.9%
COc1ccc(NC(=S)NC(C)Cc2cccs2)cc1 (stereo not given)	1.1%	?	-1.1%	i	?
COc1ccc2cc(C3=CC(=O)CCC3)ccc2c1	1.1%	i	·	i	?
